miR122 inh – blocks miR-122 activity in Huh7 sensor cells. AID 602342. Huh7 miR-122 Renilla luciferase sensor, 48 h; neutral wells = 0, positive control = 100. activation (reporter increase), % at 12.5 µM. actives 0.3% (n = 340,000);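 active means mean replicate activation score at least 90 and every replicate individually at or above 90; inconclusive means only one of the two criteria met; inactive means neither criterion met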;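 further: higher luciferase means less miR-122 activity so hits act as miR-122 inhibitors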
esBAF inh – inhibitors of esBAF chromatin remodeling in mouse ES cells | Bmi1-luciferase knock-in reporter, 24 h; 100% = twice the neutral-well signal | reporter increase, % at 12.5 µM | actives 2% (n = 350,000) | AID 602393; in the data active means activation above about 40%; inconclusive means no clear call, values can overlap the other calls;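 further: 0% = median of the plate's neutral control wells and 100% = double that signal; a rise in the Bmi1 reporter signal indicates esBAF inhibition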
MITF act – activators of MITF-driven TRPM1 promoter activity in SK-MEL-5 cells. SK-MEL-5 TRPM1-promoter luciferase, 24 h; % of positive control, neutral wells = 0. actives 0.75% (n = 300,000). activation, % at 12.5 µM;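 active means mean activation of at least 80% with every replicate also reaching 80%; inconclusive means mean reaches 80% but some replicate falls short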;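 further: 0% = neutral control wells and 100% = parthenolide positive control wells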
HIV Env fusion – inhibitors of HIV Env-mediated cell fusion; HeLa-JRFL Env/CEM21 cell fusion, luciferase; inhibition, % at 12.3 µM; actives 1.1% (n = 360,000);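 active means mean replicate inhibition score of at least 50 and every replicate individually at or above 50; inconclusive means only one of the two criteria met; inactive means mean below 50 and not all replicates reaching 50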;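 further: 0% = plate neutral controls and 100% = maraviroc near 300 nM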
Wnt act – activators of Wnt/beta-catenin signaling; Wnt/beta-catenin reporter cell assay, activator, plate reader; activation, % at 9.35 µM; actives 1.2% (n = 300,000); AID 743398; in the data active means activation above about 30%, passing the limit was not always enough; inconclusive means no clear call, values can overlap the other calls;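 further: 0% = neutral control wells and 100% = positive control wells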
Numbers without * were called inactive; u = inconclusive; x = not tested or not shown; [ ] = remark or other dose. Only some compounds are listed: those with a hit (about 3.4% of all), similar ones and a draw of the others.

SMILES	miR122 inh	esBAF inh	MITF act	HIV Env fusion	Wnt act
O=C(C[C@@H]1C=C[C@H](NC(=O)C2CCC2)[C@@H](CO)O1)Nc1nccs1	x	1	x	-4[16.7 µM]	x
CCCCCCCCN1C(=O)[C@H](CC(=O)NCc2ccc(OC)c(OC)c2)C[C@@]2(C(=O)OC)CCCCC=C12	x	x	x	118*	-3
Cc1ccc(C(=O)NCc2ccccn2)cc1S(=O)(=O)N1CCCCC1	-2	3	5	90*	1
Cc1cc(NC(=O)c2sc3ccccc3c2O)no1	6	29	10	-36	34*
COc1ccc(NC(=O)Cc2ccccc2F)cc1S(=O)(=O)N1CCCCC1	19	45*	2	x	4
CCCC(=O)Nc1ccc(-c2nc3ncccc3o2)cc1	-4	37	x	-40	37*
O=C(CN1CCCCC1)Nc1scc2c1c(=O)oc1ccccc12	-4	u	x	-70	38*
C[C@@H]1CCCCO[C@@H](CN(C)C(=O)c2ccccc2)[C@@H](C)CN([C@@H](C)CO)C(=O)c2cc(NS(=O)(=O)c3ccc(F)cc3)ccc2O1	-10[16.7 µM]	-3	x	-22[16.7 µM]	x
CCCC(=O)N1CCN(c2ccc(NC(=O)c3ccco3)cc2)CC1	12	4	5	18	3
Cc1ccc(S(=O)(=O)Nc2ccc3c(c2)CC(=O)N([C@@H](C)CO)C[C@@H](C)[C@@H](CN(C)C)O3)cc1	6[16.7 µM]	-1	x	x	x
C[C@@H]1CN([C@@H](C)CO)C(=O)Cc2cc(N(C)C)ccc2O[C@H]1CN(C)CC1CC1	4[16.7 µM]	-3	x	-13[16.7 µM]	x
CCC1(c2ccccc2)NC(=O)N(CC(=O)Nc2cc(S(=O)(=O)N3CCCCC3)ccc2OC(C)C)C1=O (configuration not stated)	11	7	-13	98*	-4
CNC(=O)/C(C#N)=C/c1ccc(-c2nc3ccccc3s2)o1	2	x	x	-43	43*
Cc1[nH]n(-c2ccccc2)c(=O)c1N=Nc1ccc2c(c1)OCO2	-1	64*	49	-116	50*
CC(=O)NC[C@H]1[C@H](c2ccc(-c3cccnc3)cc2)[C@H](CO)N1C(=O)C1CCC1	7[16.7 µM]	2	x	x	x
S=C(NCc1ccccc1)Nc1ccc2ccccc2c1	56	80*	60	-86	21
C[C@@H]1CCCCO[C@@H](CN(C)S(=O)(=O)c2ccc(F)cc2)[C@H](C)CN([C@@H](C)CO)C(=O)c2cc(NC(=O)CCC(F)(F)F)ccc2O1	-7[16.7 µM]	-3	x	-49[16.7 µM]	x
CN(Cc1ccsc1)C(=O)CCc1nnc(CCCc2ccccc2)o1	-5	u	76	-15	33*
CCc1nnc(NC(=O)[C@@H](NC(=O)c2cccc(S(=O)(=O)N(CC)CC)c2)C(C)C)s1	-6	x	-5	70*	x
Cc1ccc(S(=O)(=O)N(C)C[C@@H]2Oc3ccc(NC(=O)Cn4cnnn4)cc3CC(=O)N([C@H](C)CO)C[C@@H]2C)cc1	-10[16.7 µM]	-1	x	89*[16.7 µM]	x
NC(=O)NC(=O)C(Nc1ccc(N2CCCCC2)cc1)c1ccccc1 (configuration not stated)	x	51*	20	-11	9
CCc1cc2c(=O)c(-c3cscn3)coc2cc1O	3	90*	25	x	5
COC(=O)c1ccc(NC(=O)c2cc3sccc3n2C)cc1	x	55*	30	-1	19
Cc1cccc(Cc2nnc(CCC(=O)N3CCCCC3c3nccs3)o2)c1 (configuration not stated)	x	x	9	-4	-1
COc1ccc(S(=O)(=O)N(C)C[C@@H]2Oc3c(NS(=O)(=O)c4ccc(Cl)cc4)cccc3C(=O)N([C@H](C)CO)C[C@H]2C)cc1	-11[16.7 µM]	-4	x	15[16.7 µM]	x
SMILES	miR122 inh	esBAF inh	MITF act	HIV Env fusion	Wnt act
CCOC(=O)c1[nH]c(C)c(C(=O)OC)c1C	x	23	34	-2	3
CCc1cccc(C)c1NC(=O)C1CCCO1 (configuration not stated)	-2	-10	11	x	2
C[C@@H]1CN([C@H](C)CO)C(=O)c2cc(NS(C)(=O)=O)ccc2O[C@@H](C)CCCCO[C@H]1CN(C)S(=O)(=O)c1ccc(F)cc1	2[16.7 µM]	0	x	-1[16.7 µM]	x
O=C(CSc1nncs1)Nc1ccc2c(c1)OCCO2	5	7	32	x	11
CSCCC(=O)Nc1ccc(C(C)=O)cc1	1	53*	39	x	-1
c1csc(-c2nnsc2-c2nc3ccccc3[nH]2)c1	-2	40*	-4	19	23
N#C[C@H]1[C@H](c2ccccc2)[C@@H](CO)N1C(=O)Nc1cccc(F)c1	x	15	x	x	x
Cc1ccc(S(=O)(=O)Nc2ccc3c(c2)C(=O)N([C@@H](C)CO)C[C@@H](C)[C@H](CN(C)C(=O)Nc2ccc4c(c2)OCO4)O3)cc1	3[16.7 µM]	5	x	-1[16.7 µM]	x
N#Cc1ccc(-c2ccc(OCC(O)Cn3nnc4ccccc43)cc2)cc1 (configuration not stated)	-2	x	-2	59*	-2
C[C@H](NC(=O)[C@@H]1N[C@@H]2c3ccc(C4=CCCCC4)c(=O)n3C[C@@H]2[C@H]1CO)c1ccccc1	0[16.7 µM]	9	x	x	x
Cc1ccc2nc(-c3ccc(NC(=O)CN4CCN(c5ccccn5)CC4)cc3)sc2c1	0	x	x	-34	36*
O=C(C[C@H]1C=C[C@H](NC(=O)C2CCC2)[C@@H](CO)O1)Nc1nccs1	x	0	x	1[16.7 µM]	x
O=C(COc1ccccc1)Nc1nc2ccccc2[nH]1	-1	49*	51	-90	u
O=[N+]([O-])c1ccc(CN2CCN(c3ccc([N+](=O)[O-])cc3)CC2)cc1	x	-1	-11	22	-3
O=C(C[C@H]1CC[C@@H]2[C@H](COC[C@@H](O)CN2Cc2cc(F)cc(F)c2)O1)NC1CCCC1	1[16.7 µM]	1	x	-3[16.7 µM]	x
CN(C)CCCNC(=O)C[C@@H]1CC[C@H]2[C@H](COc3ccc(NC(=O)c4ccc5c(c4)OCO5)cc3C(=O)N2C)O1	2[16.7 µM]	4	x	-5[16.7 µM]	x
Cn1c(=O)c2c(nc(SCC(=O)NCc3ccc4c(c3)OCO4)n2Cc2ccccc2)n(C)c1=O	2	8	-1	x	x
Cc1ccc2c(c1)c(C)c(C)n2CC(O)Cn1nnc2ccccc21 (configuration not stated)	-4	63*	x	-139	u
CCCc1cc(C(=O)Nc2ccc(F)cc2F)no1	x	68*	x	-21	18
CO[C@@H](CN(C)C(=O)C1CCOCC1)[C@@H](C)CN(C(=O)Nc1ccc(C(F)(F)F)cc1)[C@@H](C)CO	x	-1	x	x	x
COCC#Cc1cnc2c(c1)C(=O)N([C@H](C)CO)C[C@H](C)[C@H](CN(C)C(=O)C1CCCCC1)O2	7[16.7 µM]	-2	x	-11[16.7 µM]	x
C[C@H]1CN([C@@H](C)CO)C(=O)c2cccc(NC(=O)Nc3ccc(F)cc3)c2O[C@H]1CN(C)C(=O)Nc1ccc(F)cc1	-4[16.7 µM]	-6	x	4[16.7 µM]	x
O=C(C[C@H]1C[C@H]2c3cc(NC(=O)Cc4ccncc4)ccc3O[C@H]2[C@H](CO)O1)NCc1cccnc1	3[16.7 µM]	3	x	18[16.7 µM]	x
CN1C(=O)CSc2ccc(NC(=O)N3CCc4ccccc43)cc21	7	94*	70	x	29
C=CCn1c(-c2ccccc2)c[nH]c1=S	1	64*	65	-300	43*
COc1ccc(-c2nc(-c3ccccc3OC)no2)cc1OC	-13	55*	x	-112	x

Bioassay records as filed in PubChem.
